ELG1 genotox: genotoxicity induction in ELG1-luciferase HEK293T cells; hit rate 1.3% among 330,000; HEK293T ELG1-luciferase reporter, luminescence, 16 h; Potency, µM (titrated, usually from 46 µM), most hits filed as activators; AID 504466; also: nearly all actives have a fitted effect of over 60% in size
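After overnight (16 hr) compound treatment at 37 °C, ELG1-luciferase HEK293T cells were lysed with ONE-Glo; luminescence quantified 30 min later at room temperature.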
NPC1 prom act: NPC1 promoter activation; Huh7 NPC1 promoter luciferase reporter, 24 h; Potency, µM (series often up to 9.22 µM), actives largely listed as activators; hit rate 2.4% among 320,000; also: nearly all actives have a fitted effect of over 60% in size
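Luminescence from an NPC1 promoter-driven luciferase reporter in stably transfected Huh7 cells was measured after 24 h compound treatment at 37 °C, followed by 10 min ambient incubation with luciferase detection reagent.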
SMN2 splice enh: enhancers of SMN2 splice variant expression; HEK293 SMN2-luciferase splicing reporter, luminescence, 30-36 h; hit rate 2.8% among 210,000; Potency, µM (highest dose often 46.1 µM), most hits filed as activators; also: nearly all actives have a fitted effect of over 55% in size
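HEK293 cells carry an SMN2 minigene-luciferase reporter in which exon 7 inclusion puts luciferase in frame. Cells were seeded at 2000 cells/well, attached for 10-12 hours, then exposed to compounds for 30-36 hours at 37C before ONE-Glo luminescence.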
FLuc counter: counter-screen for miR-21 project: firefly luciferase inhibitors or activators | P08659 | purified FLuc, Km substrates, luminescence inhibition | Potency, µM (series often up to 57.5 µM), hits mostly inhibitors | hit rate 6.9% among 360,000 | AID 588342; also: nearly all actives have a fitted effect of over 55% in size
Target sequence (P08659 whole entry, looked up): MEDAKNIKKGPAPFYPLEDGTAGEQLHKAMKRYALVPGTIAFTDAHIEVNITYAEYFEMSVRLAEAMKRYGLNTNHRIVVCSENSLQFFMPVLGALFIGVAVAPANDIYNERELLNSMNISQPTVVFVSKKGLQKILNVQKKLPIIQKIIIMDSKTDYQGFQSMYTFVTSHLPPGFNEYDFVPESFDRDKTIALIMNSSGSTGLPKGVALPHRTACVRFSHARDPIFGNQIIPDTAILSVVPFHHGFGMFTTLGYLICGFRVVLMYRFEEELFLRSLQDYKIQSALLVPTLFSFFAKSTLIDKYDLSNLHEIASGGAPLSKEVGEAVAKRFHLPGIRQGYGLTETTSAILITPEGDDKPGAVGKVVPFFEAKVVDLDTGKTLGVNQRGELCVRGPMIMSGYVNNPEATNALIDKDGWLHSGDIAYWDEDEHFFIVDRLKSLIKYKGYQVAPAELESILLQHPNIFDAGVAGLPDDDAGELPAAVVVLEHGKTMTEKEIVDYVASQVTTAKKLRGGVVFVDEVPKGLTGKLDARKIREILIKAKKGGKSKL
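Purified P. pyralis luciferase (10nM final) with 10uM D-luciferin and 10uM ATP (Km levels) in 50mM Tris acetate pH 7.5, 10mM Mg acetate, 0.01% Tween-20, 0.05% BSA; qHTS 6-point titration, ~60 µM downward; luminescence read.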
Rab9 prom act: activates the Rab9 promoter | Huh7 Rab9 promoter-luciferase reporter, luminescence, 24 h | Potency, µM (doses to about 9.22 µM), most hits filed as activators | hit rate 2.8% among 320,000 | AID 485297; also: nearly all actives have a fitted effect of over 60% in size
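Steps: seed 1500 Huh7 Rab9-luc cells per well, rest 2 h at 37 °C; add compound in DMSO; incubate 24 h; add luciferase reagent, 10 min ambient; read luminescence.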
KinaseGlo FLuc: counter-screen: inhibitors of Kinase-Glo firefly luciferase | Q27757 | Kinase-Glo luciferase, ATP luminescence, 8 min | Potency, µM (titrated, usually from 38.3 µM), actives largely listed as inhibitors | hit rate 0.28% among 200,000 | AID 1379; also: nearly all actives have a fitted effect of over 60% in size
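Kinase-Glo luciferase light output from ATP and luciferin was measured with 10 uM ATP, within the enzyme's linear range. Buffer: 50 mM imidazole pH 7.2, 50 mM KCl, 7 mM MgCl2, 0.01% Tween 20, 0.05% BSA; luminescence read after 8 min at ambient temperature.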
A number is an active result; . = inactive; ? = inconclusive; / = no result shown; [ ] = dose if it differs, or a comment. Rows were chosen to be rich in hits. Some 7.3% of all compounds tested hit in one or more screens of this group. Calls follow the shape of the dose curve; as a rule, active = well fitted curve in the direction sought with a large enough effect; inconclusive = small, poorly fitted or top-dose-only effect, or another doubt; inactive = no such curve, though single readings can be large; an effect the other way counts as inactive or inconclusive.

SMILES	ELG1 genotox	NPC1 prom act	SMN2 splice enh	FLuc counter	Rab9 prom act	KinaseGlo FLuc
CC12CC[C@@H]3c4ccc(OS(=O)(=O)O)cc4CC[C@H]3C1CCC2=O (some centres undefined)	/	/	.	/	/	.
Cc1ccn2cc(C(=O)Nc3ccccc3N3CCOCC3)nc2c1	.	.	.	15µM	.	.
c1ccn2c(SCc3ccc4c(c3)OCCO4)nnc2c1	21µM	?	11µM	?	3.5µM	.
C[C@H](N)CCP(=O)(O)O	/	/	.	/	/	/
c1ccc2[nH]c(SCC3CCCCO3)nc2c1 (centres undefined)	?	1.8µM	.	19µM	1.4µM	?
Cc1ccc(CS(=O)(=O)c2ccccc2-c2nnc(-c3ccc(Cl)cc3)o2)cc1	.	.	.	.	.	.
CC1=C(c2ccc(C)cc2)S(=O)(=O)NC1=NCCCN1CCN(c2ccccc2F)CC1	/	/	/	.	/	/
Cc1ccc(/C=C2\SC(=S)N(CCCC(=O)Nc3ccccc3C(=O)O)C2=O)cc1	.	.	/	.	.	/
CCc1ccc(CNC(=O)c2cnc3sc(N4CCCCC4)nn3c2=O)cc1	/	/	/	.	/	/
COc1ccccc1CNC(=O)CC(c1ccc(C)cc1)N1Cc2ccccc2C1=O (centres undefined)	/	/	/	.	/	/
N/C(=N/OC(=O)c1ccccc1F)c1nonc1N	.	.	.	4.78µM	.	11.2µM
COc1cc2nc(-c3ccccc3C)oc(=O)c2cc1OC	.	.	/	?	.	/
COc1ccc(/C=C/C(=O)c2cc(Cl)cc(Cl)c2O)c(OC)c1	.	.	/	?	.	/
Cc1cc2ccc3ccccc3c2cc1CN(C)C	.	.	/	7.6µM	.	/
CC(NC(=O)Cn1ccc2cc(S(=O)(=O)N3CCCCCC3)ccc21)c1ccccc1 (centres undefined)	/	/	/	.	/	/
O=C(Nc1cc(-c2ccccc2)[nH]n1)c1ccccc1	?	0.56µM	/	4.8µM	0.63µM	/
Oc1ccccc1-c1cc(C(F)(F)F)[nH]n1	.	.	/	.	.	/
Cc1cccc(C)c1NC(=O)C1=C(O)c2sccc2N(C)S1(=O)=O	.	.	.	?	.	.
O=C(Nc1ccc2c(c1)OCO2)N1CCCC1	.	.	?	.	.	.
NC(=O)c1ccsc1NC(=O)c1coc2ccccc2c1=O	7.3µM	?	11µM	2.4µM	2µM	.
Cc1cc(C)c2c(c1)c(C)cc1nnc(SCC(=O)c3ccccc3)n12	/	/	/	.	/	/
CCN(CC)CCNC(=O)c1ccc(-c2nc(CN3CCc4ccccc43)c(C)o2)cc1	/	/	/	.	/	/
N/C(=N\OC(=O)C12CC3CC(CC(C3)C1)C2)c1cccnc1	.	.	.	15.1µM	.	.
CCC(=O)Nc1ccc(-c2ccc(N3CCC(C)CC3)nn2)cc1	?	2.82µM	/	9.53µM	1.41µM	/
Cc1ccc2nc(C(F)C(F)(F)F)[nH]c2c1 (centres undefined)	.	.	/	19µM	.	.
SMILES	ELG1 genotox	NPC1 prom act	SMN2 splice enh	FLuc counter	Rab9 prom act	KinaseGlo FLuc
COCCCNC(=O)Cn1c(=O)n(-c2cccc(C)c2)c(=O)c2c3c(sc21)CN(C(C)=O)CC3	/	/	.	.	/	/
Cc1ccc(NC(=O)C2CCN(C(=O)c3cnn(-c4ccccc4)c3-n3cccc3)CC2)cc1	/	/	.	.	/	/
CCOc1ccc(-n2c(=O)c3c4c(sc3n(Cc3cccc(Cl)c3)c2=O)CCCC4)cc1	/	/	.	.	/	/
COc1ccc([N+](=O)[O-])cc1/C=N/NC(=O)c1nonc1N	.	.	.	.	.	.
Cc1ccc(OCC(=O)O)c(-n2nc3ccccc3n2)c1	.	.	.	.	.	.
COc1ccc(/C=N\NC(=O)c2ccccc2)cc1COc1ccccc1	.	.	/	.	.	/
COc1cccc(C(=O)Oc2ccc3ccc(=O)oc3c2)c1	.	.	/	5.4µM	.	/
Cc1[nH]n(C(N)=S)c(=O)c1N=Nc1cccc(Cl)c1	?	?	/	5.4µM	?	/
CCn1cc2nc(SCC(=O)Nc3cc(OC)ccc3OC)n(Cc3ccc(Cl)cc3)c(=O)c2n1	/	/	.	.	/	/
Cc1ccc(S(=O)(=O)Nc2ccc(NC(=O)c3cccs3)cc2)cc1	.	.	11µM	.	.	.
CNC(=O)c1ccc2snnc2c1	.	.	.	.	.	.
CCOC(=O)c1cc2cc3ccccc3cc2[nH]1	?	2.2µM	3.2µM	?	2.5µM	.
O=[N+]([O-])c1ccc(Cl)c(S(=O)(=O)Nc2cccc(-c3ccc(N4CCOCC4)nn3)c2)c1	10µM	?	/	2.4µM	?	/
Cc1cc2c(=O)oc(-c3ccccc3Br)nc2s1	.	.	/	7.6µM	.	/
Cc1nn(CCC(=O)NCc2cccc(Br)c2)c(=O)c2nn(-c3ccccc3)c(C)c12	/	/	/	.	/	/
O=c1sc2ccccc2n1CCCOc1ccccc1	.	3.2µM	?	11µM	2.5µM	.
O=C(/C=C/c1ccccc1[N+](=O)[O-])OCC(=O)c1ccccc1	.	.	.	24µM	.	.
CC(=O)C(Sc1nc(-c2ccccc2Cl)nc2c1c(=O)n(C)c(=O)n2C)C(=O)N(C)C (centres undefined)	/	/	/	.	/	/
COc1ccc(NC(=O)c2cc(-c3ccccc3Cl)on2)cc1OC	.	.	/	7.6µM	.	/
CCOC(=O)c1c(N)sc(C(=O)Nc2ccccc2F)c1C	?	2.5µM	8.9µM	1.9µM	0.4µM	.
CCN(CC(=O)O)C(=O)c1cccnc1	/	/	.[9.22 µM]	/	/	.[7.66 µM]
Cc1cccnc1NC(=O)c1ccc2c(c1)OCO2	.	.	/	.	.	/
COc1ccc(-n2nc(C(=O)Nc3ccccc3OC)c3c4ccccc4n(C)c3c2=O)cc1Cl	/	/	/	.	/	/
CCC(=O)N1c2ccccc2C(N(C(C)=O)c2ccccc2)CC1C (centres undefined)	?	.	5.62µM	.	.	.
CC(=O)Oc1ccc2nc(-c3ccco3)oc(=O)c2c1	.	.	/	12µM	.	/
COc1ccc(CNS(=O)(=O)c2ccc(-c3cc(C(F)(F)F)on3)s2)cc1OC	/	/	/	.	/	/
COc1ccc2[nH]c(C(=O)Nc3ccc4c(c3)OCO4)cc2c1	.	3.2µM	/	4.8µM	2.8µM	/
CCOC(=O)c1ccc(N2C(=O)c3[nH]nc(-c4ccc(OC)cc4)c3C2c2ccc(C)cc2)cc1 (centres undefined)	/	/	.	.	/	/
O=C(O)CCc1cc(I)c(O)c(I)c1	/	/	.	/	/	/
CCCc1ccc(OCc2ccc(C(=O)N/N=C/c3cccnc3)o2)cc1	0.82µM	0.4µM	/	?	0.45µM	/

Bioassay records from PubChem.
